NPC1 prom act – activators of NPC1 promoter; AID 485313; 2.4% of 320,000 active; Potency, µM (highest dose often 9.22 µM), for inactives: at the top dose activation, hits mostly activators; Huh7 NPC1 promoter luciferase reporter, 24 h; further: % of control where 0% means no effect; nearly all actives have a fitted effect of over 60% in size
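Huh7 cells stably carrying NPC1 promoter–luciferase, plated in Opti-MEM with 10% FBS for 2 h, were exposed to compound in DMSO for 24 h at 37 °C; luciferase reagent was added for 10 min and luminescence read.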
FLuc counter – inhibits or activates purified firefly luciferase, miR-21 counter-screen; purified FLuc, Km substrates, luminescence inhibition; Potency, µM (highest dose often 57.5 µM), inactives show at the highest dose activity change, negative = inhibition, most hits filed as inhibitors; 6.9% of 360,000 active; AID 588342;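 further: plate controls were vehicle for no effect and reference inhibitor for full effect; nearly all actives have a fitted effect of over 55% in size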
Target sequence (P08659 whole entry, looked up): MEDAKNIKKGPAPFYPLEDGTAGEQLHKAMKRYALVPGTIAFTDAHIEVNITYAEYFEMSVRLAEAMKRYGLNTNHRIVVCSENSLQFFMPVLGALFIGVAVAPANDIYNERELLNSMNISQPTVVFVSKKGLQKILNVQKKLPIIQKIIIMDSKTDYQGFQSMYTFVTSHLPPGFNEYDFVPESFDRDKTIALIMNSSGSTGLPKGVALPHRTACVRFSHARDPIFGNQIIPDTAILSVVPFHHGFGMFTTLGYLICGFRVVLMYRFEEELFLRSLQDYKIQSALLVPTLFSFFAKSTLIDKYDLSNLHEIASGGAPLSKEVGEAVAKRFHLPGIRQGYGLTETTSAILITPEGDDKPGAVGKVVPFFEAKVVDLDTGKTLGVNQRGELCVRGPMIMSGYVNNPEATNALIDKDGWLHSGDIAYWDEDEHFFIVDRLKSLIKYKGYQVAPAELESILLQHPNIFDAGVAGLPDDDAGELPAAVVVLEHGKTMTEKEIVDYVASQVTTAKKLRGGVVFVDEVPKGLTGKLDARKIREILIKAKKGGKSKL
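Purified P. pyralis luciferase (10nM final) with 10uM D-luciferin and 10uM ATP (Km levels) in 50mM Tris acetate pH 7.5, 10mM Mg acetate, 0.01% Tween-20, 0.05% BSA; qHTS 6-point titration, ~60 µM downward; luminescence read.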
SMN2 splice enh – SMN2 splice variant enhancement; HEK293 SMN2-luciferase splicing reporter, luminescence, 30-36 h; Potency, µM (doses to about 46.1 µM), inactives show at the top dose activity change, positive = activation, most hits filed as activators; 2.8% of 210,000 active; further: % of control where 0% means no effect; nearly all actives have a fitted effect of over 55% in size
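HEK293 cells carry an SMN2 […]–luciferase reporter in which exon 7 inclusion puts luciferase in frame. Cells were plated 10-12 h before compound addition, then incubated 30-36 h at 37C. ONE-Glo luminescence was read; sodium butyrate at 4.5 mM final served as control.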
Rab9 promoter act – Rab9 promoter activation | 2.8% of 320,000 active | AID 485297 | Potency, µM (highest dose often 9.22 µM), for the others: at the top dose activation, negative = inhibition, most hits filed as activators | Huh7 Rab9 promoter-luciferase reporter, luminescence, 24 h; further: % of control where 0% means no effect; nearly all actives have a fitted effect of over 60% in size
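Luminescence read-out: Huh7 cells stably expressing Rab9-luciferase, treated 24 h with compound at 37 °C, then lysed with luciferase reagent for 10 min at ambient before reading.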
ELG1 genotox – inducers of genotoxicity in HEK293T ELG1-luciferase cells. HEK293T ELG1-luciferase reporter, luminescence, 16 h. AID 504466. Potency, µM (highest dose often 46 µM), for the others: top-dose activity change, positive = activation, hits mostly activators. 1.3% of 330,000 active; further: % of control where 0% means no effect; nearly all actives have a fitted effect of over 60% in size
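DMSO vehicle served as control against compound-treated ELG1-luciferase HEK293T cells; exposure lasted 16 hr at 37 °C and 5% CO2, followed by ONE-Glo luminescence detection after 30 min.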
* hit, by the source's call; ? = inconclusive; . = no result shown. Compounds with a hit are over-represented: about 7.5% of the library has one in this group of screens. The call rests on the fitted dose curve; in most records, active means well fitted curve in the direction sought with a large enough effect; inconclusive means small, poorly fitted or top-dose-only effect, or another doubt; inactive means no such curve, though single readings can be large; an effect the other way counts as inactive or inconclusive. Potency means the concentration at half of the fitted maximal effect.

SMILES | NPC1 prom act | FLuc counter | SMN2 splice enh | Rab9 promoter act | ELG1 genotox
O=C(NCCc1cccc(Cl)c1)c1cccs1 | 2.24µM* | 15.1µM* | 15.8µM* | 1.78µM* | ?
COc1ccc(/C(C)=N/NC(=O)c2nc(C)cc(C)n2)cc1 | ? | 23.9µM* | 11.2µM* | ? | 5.62µM*
CC(C)N1C(=O)CN(C2CCCCCC2)C(=O)C1c1ccccc1F (stereo not given) | 3.55µM* | -14.0% | 6.6% | ? | ?
Cc1csc2nc(COc3cccc(NC(=O)c4ccccc4F)c3)cc(=O)n12 | . | 0.8% | -3.2% | . | .
CSc1cccc(NC(=O)c2ccccn2)c1 | ? | 10.7µM* | ? | 3.98µM* | ?
COc1ccc(/C=N/NC(=O)CNC(=O)c2ccc3c(c2)OCCO3)cc1OC | -4.1% | ? | 5.9% | -6.3% | 1.5%
Cc1ccc([N+](=O)[O-])cc1NC(=S)NC(=O)c1cccnc1 | -5.5% | -2.1% | 9.0% | -4.6% | -2.6%
COc1ccccc1C(=O)Nc1ccc(N2CCN(S(C)(=O)=O)CC2)cc1 | 24.7% | ? | ? | ? | 9.2µM*
CCOC(=O)Nc1ccc2c(COC(=O)c3ccccc3O)cc(=O)oc2c1 | ? | ? | . | 23.6% | ?
CCN(CC)C(=O)CSc1nc(-c2ccccc2)cc(-c2ccc(OC)cc2)c1C#N | . | 16.9µM* | -9.0% | . | .
COc1ccccc1NC(=O)c1ccc(NC(=O)CSc2nncn2C)cc1 | -2.6% | -1.2% | 4.3% | -1.8% | 0.0%
Cc1ccc2oc(-c3ccc(Cl)c(NC(=O)c4ccc(-c5ccccc5[N+](=O)[O-])o4)c3)nc2c1 | . | ? | -9.5% | . | .
CC1CCCC(C)N1C(=O)CSc1nc2c(c(=O)n(C)c(=O)n2C)n1C (stereo not given) | -5.0% | -0.5% | . | -9.8% | -3.9%
CN(C)c1ncc(S(=O)(=O)c2ccccc2)c(-c2ccccc2Cl)n1 | -5.1% | 0.9% | 2.3% | -0.1% | -0.6%
COc1cccc(OC)c1C(=O)Nc1ccc(Br)c(C(=O)c2ccccc2)c1 | -0.4% | -1.6% | . | 0.2% | -17.4%
CCc1nc2ccccc2c(C(=O)OCC(=O)Nc2cccc(S(=O)(=O)NC3=NCCCCC3)c2)c1C | -11.8% | -2.4% | . | -26.5% | -23.4%
O=C(Nc1cccc(Br)c1)c1cc(-c2ccc3c(c2)OCCO3)on1 | . | 0.675µM* | . | . | .
Oc1cc2c(cc1O)[C@H]1c3ccc(O)c(O)c3OC[C@@]1(O)C2 | -1.5% | 15.1µM* | -20.2% | -0.3% | 2.0%
Cc1cc(C(=O)O)ccc1-c1ccc(CO)o1 | 3.1% | 26.9µM* | 1.0% | 9.7% | 15.4%
CC1=Nc2ccccc2/C1=C\c1nc(-c2ccccc2)oc1O | 0.6% | 16.9µM* | -11.6% | 2.1% | 0.5%
CCOC(=O)c1cnc2c(N=Nc3ccccc3)c(N)nn2c1N | 1.12µM* | 0.953µM* | 15.8µM* | 1.12µM* | ?
COC(=O)c1ccccc1NC(=O)CSc1nc(-c2ccccc2)cc(C(F)(F)F)n1 | . | -7.1% | 3.3% | . | .
COc1ccc(OC)c(-c2csc(NC(=O)CN3C(=O)NC4(CCCC4)C3=O)n2)c1 | -2.7% | -2.7% | . | -10.3% | 0.9%
COCc1c(C(=O)OCC(=O)N2c3ccccc3CC2C)oc2ccccc12 (stereo not given) | -29.8% | -1.2% | 11.0% | -2.3% | 0.9%
O=C(NCCSc1ccccc1)c1ccccc1Cl | 2.51µM* | 7.57µM* | 11.2µM* | 3.16µM* | 13µM*
CCOC(=O)N1CCC(Nc2cc(C)nc3c(-c4ccccc4OC)c(C)nn23)CC1 | -5.7% | -1.1% | -30.2% | -2.9% | 11.9%
O=C(Nc1ccc([N+](=O)[O-])cc1)c1cn(-c2ccccc2)nc1-c1cc2ccccc2o1 | -1.3% | 4.0% | 2.1% | -1.8% | ?
Cc1ccc2nc(-c3cc(-c4ccccc4)no3)cn2c1 | 0.794µM* | 0.213µM* | . | 0.251µM* | 0.259µM*

Screens from PubChem BioAssay.
